# High-throughput results from PubChem BioAssay.
# D1 antagonist: blocks dopamine activation of the human D1 receptor; P21728; HEK293 TREx D1 cells, calcium flux, dopamine EC80; stronger effect = lower value; activity change, negative = inhibition, % at 10 µM; hit rate 3.2% among 360,000; AID 504652; in the data active = activity change below about -30%
# Target sequence (P21728 whole entry, looked up): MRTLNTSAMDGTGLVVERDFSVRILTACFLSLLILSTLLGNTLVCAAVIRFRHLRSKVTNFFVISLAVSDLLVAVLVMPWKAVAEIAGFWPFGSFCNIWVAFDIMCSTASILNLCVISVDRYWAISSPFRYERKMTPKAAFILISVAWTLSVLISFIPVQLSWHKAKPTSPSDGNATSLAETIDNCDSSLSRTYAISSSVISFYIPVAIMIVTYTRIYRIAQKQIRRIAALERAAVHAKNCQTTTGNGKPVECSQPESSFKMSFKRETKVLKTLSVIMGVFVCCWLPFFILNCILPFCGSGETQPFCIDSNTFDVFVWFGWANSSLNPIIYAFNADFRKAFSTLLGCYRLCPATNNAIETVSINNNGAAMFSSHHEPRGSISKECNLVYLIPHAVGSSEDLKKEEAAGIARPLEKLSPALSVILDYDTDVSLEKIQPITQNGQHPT
#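 Kinetic fluorescence of a calcium dye serves as the read-out. D1-expressing Hek293 Trex cells, induced overnight at 30 C, are exposed to compound for 180 s before an EC80 dopamine addition, then read 180 s further.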
# TRHR ag: activates the human TRH receptor. P34981. TRHR cells, calcium flux fluo-8, FDSS agonist mode. activation, % at 2 µM. hit rate 0.18% among 360,000
#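 Fluo-8-loaded TRHR cells; 10 s baseline, compound added, kinetic Ca2+ fluorescence read 1/s, agonist mode.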
# D1 PAM: human D1 dopamine receptor positive modulation; P21728; HEK293 TREx D1 cells, calcium flux, dopamine EC20 potentiation; potentiation, % at 10 µM; hit rate 0.036% among 360,000; AID 504651; in the data active = potentiation above about 30%
# D1 agonist: activates the human D1 dopamine receptor; P21728; HEK293 T-REx D1 cells, calcium flux, agonist mode; activation, % at 2 µM; hit rate 1% among 360,000; AID 504660
#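 Agonism was scored from calcium flux recorded over 180 s (1 read/s) after pintool compound addition, following a 10-cycle baseline. Cells were inducible force-coupled HEK293 TREx D1, plated overnight at 30 C and loaded with no-wash calcium dye.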
# TRHR enhancer: allosteric enhancers of human TRH receptor. hit rate 0.66% among 360,000. AID 493056. TRHR cells, fluo-8 calcium fluorescence, EC20 TRH enhancement. P34981. enhancement, % at 2 µM; in the data active = enhancement above about 30%
#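 Enhancer read-out: after compound pinning and an initial kinetic agonist-mode read, an EC20 of TRH (10 nM final) was injected and fluo-8 calcium signal (Ex 480/Em 530) followed at 1 s/cycle for 100 cycles in TRHR-expressing cells.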
# A number is an active result; . = inactive; / = no result shown. An excerpt weighted towards active compounds, which were near 4.6% of everything screened. Cut-off read from the data, not from the text of the source, unless noted: active = activation above about 30%; inactive = the rest.
SMILES,D1 antagonist,TRHR ag,D1 PAM,D1 agonist,TRHR enhancer
CCN(C(=O)CSc1nc2n[nH]c(C)c2c(=N)n1-c1cccc(OC)c1)c1cccc(C)c1,.,.,.,.,.
CC(C)(C)OC(=O)NCCCCCc1nnc(SCC(N)=O)o1,-39,.,.,.,.
Oc1c(C(c2ccccc2Cl)N2CCCC2)sc2nc(-c3ccco3)nn12 (stereo unspecified),/,.,.,.,.
CCCCNC(=O)c1cc2c(=O)n3cccc(C)c3nc2s1,.,.,.,.,.
COc1cc2c(cc1OC)C(c1cccs1)N(C(=O)c1cccnc1)CC2 (stereo unspecified),.,.,.,.,.
CC(C)OCCCNC(=O)CCCn1c(SCC(=O)c2ccc(Br)cc2)nc2c(sc3ccccc32)c1=O,.,.,.,.,.
CC(NC(=O)c1ccc(Br)o1)C1CCCO1 (stereo unspecified),-31,.,.,.,.
COc1ccc(OC)c(NC(=O)CN2CCCN(Cc3ccccc3Cl)S2(=O)=O)c1,.,.,.,.,.
Cc1cc(C)cc(NC(=O)Cn2c(=O)n(C(C)C)c(=O)c3oc4ccccc4c32)c1,.,.,.,.,.
CC1(C)CC(=O)c2cc(-c3nc(-c4ccc(Cl)cc4)cs3)c(=O)n(-c3cccc(F)c3)c2C1,.,.,.,.,.
CC1=CC=CC2=NC(=O)CC(C)(C(=O)N(CC(=O)NC3CCCC3)c3ccc(F)cc3)N12 (stereo unspecified),-34,.,.,.,.
Cc1ccc(NC(=O)N2CCN(c3ccc(Cl)c(Cl)c3)CC2)cc1,-30,.,.,.,.
CCOc1ccc(CCNC(=O)Cn2ccc3cc(S(=O)(=O)N4CCCCC4)ccc32)cc1,.,.,.,.,.
Cc1cc(C)cc(C(=O)N(Cc2nc(-c3ccc(Cl)cc3)no2)C(C)C)c1,.,.,.,.,.
COc1ccc(N2CCN(C(=O)c3ccccc3)CC2)c([N+](=O)[O-])c1,.,.,.,.,.
C[C@@H]1C(=O)O[C@@H]2CC34[C@H]5C[C@@H](C(C)(C)C)C36[C@H](OC(=O)[C@@H]6O)OC4(C(=O)O5)[C@@]12O (stereo partly specified),-38.1,.,.,.,.
COc1cccc(CNC(=O)c2ccc(NC(=O)CC3SC(N4CCCCC4)=NC3=O)cc2)c1 (stereo unspecified),.,.,.,.,.
Nc1nonc1-c1nc2ccccc2n1CC(=O)Nc1ccccc1C(=O)O,.,.,.,.,.
COCCOC(=O)c1c(NC(=O)CNCc2ccco2)sc(C(N)=O)c1C,-35,.,.,.,.
CCCNC(=O)c1c(N)n(-c2cccc(OC)c2)c2nc3ccccc3nc12,.,.,.,.,.
Cc1onc(-c2ccccc2)c1C(=O)NNC(=S)NC(=O)/C=C/c1ccccc1,.,.,.,34,.
COC(=O)c1nc(NC2=NCCCCC2)n[nH]1,-36,.,.,.,.
Cc1nc2ccccc2cc1OCc1ccc(Cl)cc1,.,.,.,.,.
COc1cccc(C2=NN(S(C)(=O)=O)C(c3cn(-c4ccccc4)nc3-c3cccs3)C2)c1 (stereo unspecified),-39.0,.,.,.,.
CN(c1ccc(C(=O)N2CCOCC2)cc1)S(=O)(=O)c1ccc(Cl)cc1,.,.,.,.,.
SMILES,D1 antagonist,TRHR ag,D1 PAM,D1 agonist,TRHR enhancer
CC(C)(C)c1ccc(-c2noc(CCC(N)=O)n2)cc1,-40,.,.,.,.
Cc1nc2c(c(C)nn2C(C)(C)C)c(C)c1CCC(=O)Nc1ccc(Br)cc1Br,.,.,.,.,.
COc1ccccc1CNC(=O)c1ccc(Cn2c(SCc3ccccc3)nc3cccnc32)cc1,.,.,.,.,.
Cc1ccccc1NC(=S)NC1CC2CCC(C1)N2Cc1ccco1 (stereo unspecified),.,.,.,.,.
CCOC(=O)c1sc(NC(=O)CSc2nc3c(cc2C#N)CCCCCC3)c(C#N)c1C,.,.,.,41.7,.
CSc1ncc(C(=O)Nc2cc(Cl)ccc2C)c(-c2ccccc2)n1,.,.,.,.,.
COC(=O)c1ccccc1NC(=O)C1CCCN(C(=O)c2cnn(-c3ccc(F)cc3)c2-n2cccc2)C1 (stereo unspecified),.,.,.,.,.
Cc1ccsc1C(=O)OCC(=O)N1CCc2ccccc2C1,.,.,.,.,.
Cc1ccc2nc(N3C(=O)C(O)=C(C(=O)c4ccc(C)o4)C3c3cccc(O)c3)sc2c1 (stereo unspecified),-35,.,.,.,.
O=C(Cn1c(=O)n(-c2ccc(F)cc2)c(=O)c2sccc21)NC1CCCCC1,-61,.,.,.,.
CCOC(=O)N1CCC(NC(=O)c2cc(COc3ccccc3SC)on2)CC1,-33.0,.,.,.,.
CCOc1cc(/C=C/C(=O)c2ccc(OC)c(CN3CCOCC3)c2)cc(Br)c1O,.,39.6,.,40.9,.
CC(C)c1nc2ccc(C(=O)NCCCN3CCN(c4cccc(Cl)c4)CC3)cc2o1,-45,.,.,.,.
CCc1ccc(-n2nc(C)c3c(C(=O)Nc4cccc(C(F)(F)F)c4)cc(C)nc32)cc1,-35.3,.,.,.,.
Cc1ccccc1OCC(=O)N(Cc1ccc(N(C)C)cc1)CC1CCCO1 (stereo unspecified),.,.,.,.,.
COc1ccc(N2CCN(S(=O)(=O)CCNC(=O)c3ccco3)CC2)cc1,.,.,.,.,.
Cc1ccc(N=C2NC(=O)S/C2=C\c2ccco2)cc1,-36,.,.,.,.
Cc1ccc(-n2nc(C)c3c(C)c(CCC(=O)NCc4ccccc4Cl)c(C)nc32)cc1C,.,.,.,.,.
C/C(=N\Nc1ccccc1[N+](=O)[O-])c1ccc(N2CCOCC2)cc1,.,.,.,.,.
COC(=O)c1[nH]c2cccc(OC)c2c1NC(=O)CCN1CCC(C(N)=O)CC1,.,.,.,.,.
O=C(CSc1nccn1Cc1ccccc1)Nc1ccc2c(c1)OCO2,.,.,.,.,.
C1CCC(C(CC2CCCCN2)C2CCCCC2)CC1 (stereo unspecified),.,.,.,136,.
COc1ccccc1C(=O)Nc1nnc(SCc2cc(=O)c3cc(Cl)ccc3[nH]2)s1,.,.,.,.,.
Cc1cccc(Cc2cnc(NC(=O)c3ccc4c(c3)CC(c3ccccc3)OC4=O)s2)c1 (stereo unspecified),.,.,.,.,.
Cc1nn(Cc2ccccc2Cl)c(C)c1NC(=O)/C=C/c1cnn(C)c1,.,.,.,.,.
SMILES,D1 antagonist,TRHR ag,D1 PAM,D1 agonist,TRHR enhancer
COc1ccc(N(CC(=O)Nc2c(C)n(C)n(-c3ccccc3)c2=O)S(=O)(=O)c2ccc(C)cc2)cc1,.,.,.,.,30
C/C(=N\NC(=O)c1cc(C)oc1C)c1ccc2ccccc2c1,-42.3,.,.,.,.
Cc1nc(C(=O)Nc2ccccc2)sc1C1(C)CC(c2cccc([N+](=O)[O-])c2)=NO1 (stereo unspecified),-33.5,.,.,.,.
Cn1c(=O)c2c(-c3ccccc3Br)n(C(C)(C)C)cc2n(C)c1=O,.,.,.,.,.
O=C(Nc1cccc(O)c1)c1ccc(S(=O)(=O)N2CCCCCC2)cc1,.,.,.,.,.
Cc1cccc(NC(=O)CSc2cn(CC(=O)N3CCOCC3)c3ccccc23)c1C,.,.,.,.,.
